# Assay outcomes from PubChem.
# This is one part of a sample in which hits are shown more often than they occur.
# FBPA Giardia inh – Giardia lamblia aldolase inhibition | AID 2451 | 290,000 tested, 0.71% active | Potency, µM (series often up to 59.6 µM), usual class: inhibitors | A8B2U2 | purified Giardia FBPA; note: nearly all actives have a fitted effect of over 55% in size
#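 Giardia FBPA (40 nM reagent) was preincubated 10 min at RT with compound (up to 57.5 uM final), then substrate plus GAPDH/TPI/NAD/arsenate coupling system with diaphorase/resazurin was added; resorufin fluorescence (525/598 nm) was read after 20 min.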
# CHX counter – counter-screen hit for Shiga toxin inhibitors, cycloheximide; cell reporter, cycloheximide protein synthesis inhibition counterscreen; AID 2314; 300,000 tested, 12% active; max response, %; in the data active = max response mostly above about 13%, no sharp cut-off; inactive = mostly below about 14%; note: read at 38.3 µM for the half of the compounds with a filed dose
# TbPYK inhibitor – blocks Trypanosoma brucei pyruvate kinase; Q57TT1; TbPYK enzyme, Kinase-Glo Plus ATP luminescence, 45 min; Potency, µM (doses to about 76.8 µM), most hits filed as inhibitors; 410,000 tested, 0.12% active; AID 624173; note: nearly all actives have a fitted effect of over 50% in size
#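 Activity of T. brucei pyruvate kinase was followed by Kinase-Glo Plus luminescence after the enzyme reacted 45 min at room temperature with 130 uM ADP (final) and substrate. Test compounds were added before ADP at multiple concentrations.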
# LmPK inhibitor – inhibitors of Leishmania mexicana pyruvate kinase; Potency, µM (highest dose often 57.5 µM), most hits filed as inhibitors; purified LmPK, Kinase-Glo ATP luminescence, 1 h; 290,000 tested, 0.37% active; Q27686
# Target sequence (Q27686 whole entry, looked up): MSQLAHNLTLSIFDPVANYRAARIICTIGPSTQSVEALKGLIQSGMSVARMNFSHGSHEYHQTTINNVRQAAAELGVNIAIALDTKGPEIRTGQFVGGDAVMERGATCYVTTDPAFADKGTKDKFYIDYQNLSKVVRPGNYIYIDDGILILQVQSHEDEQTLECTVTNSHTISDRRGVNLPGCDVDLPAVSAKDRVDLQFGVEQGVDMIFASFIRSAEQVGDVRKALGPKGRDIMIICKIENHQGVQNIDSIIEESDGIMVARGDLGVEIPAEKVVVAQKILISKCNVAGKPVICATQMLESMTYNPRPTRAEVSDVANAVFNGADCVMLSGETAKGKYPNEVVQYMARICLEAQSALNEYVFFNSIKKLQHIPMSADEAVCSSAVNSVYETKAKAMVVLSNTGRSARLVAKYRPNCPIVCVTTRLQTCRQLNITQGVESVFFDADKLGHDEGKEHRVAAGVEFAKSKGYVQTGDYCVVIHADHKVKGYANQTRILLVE
#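 Purified LmPK (0.1 nM) with 0.5 mM PEP and 0.1 mM ADP in imidazole buffer pH 7.2 with MgCl2/KCl, 1 h at room temperature. ATP formed was read by luciferase luminescence and normalized to no-enzyme and uninhibited controls.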
# RE007 growth inh – less growth of the S. pombe RE007 Vpr strain. S. pombe RE007 Vpr strain, BacTiter-Glo ATP luminescence, 24 h. Potency, µM (highest dose often 92.2 µM), most hits filed as inhibitors. 360,000 tested, 0.21% active; active = well fitted falling curve with a large enough effect; inconclusive = small, poorly fitted or top-dose-only effect; inactive = no such curve, though single readings can be large or run the other way; note: nearly all actives have a fitted effect of over 50% in size
#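 Fission yeast strain RE007, carrying one chromosomally integrated HIV-1 vpr copy, was seeded at OD 0.01 in PMG+AL medium with 23 nL pinned compound. After 24 h at 30 °C and 99% humidity, viability was read by BacTiter-Glo luminescence.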
# Shiga toxin inh – blocks Shiga toxin action in Vero cells; 290,000 tested, 9.2% active; Vero cells, Shiga toxin protein synthesis inhibition reporter; AID 2315; inhibition, % at 38.7 µM; in the data active = inhibition mostly above about 28%, no sharp cut-off; inactive = mostly below about 43%
# Numbers stand for hits; – = inactive; ? = inconclusive; · = not tested or not shown; + = active, no number; [ ] = dose if it differs, or a comment. Unless noted, calls come from the whole dose curve; as a rule, active = well fitted curve in the direction sought with a large enough effect; inconclusive = small, poorly fitted or top-dose-only effect, or another doubt; inactive = no such curve, though single readings can be large; an effect the other way counts as inactive or inconclusive.
SMILES,FBPA Giardia inh,CHX counter,TbPYK inhibitor,LmPK inhibitor,RE007 growth inh,Shiga toxin inh
CCOC(=O)CC(=O)CSc1ccc2nnc(-c3ccc(F)cc3)n2n1,–,–,–,–,–,–
CCOC(=O)c1ccc(NC(=S)NNC(C)(C)C)cc1,–,61,–,–,–,84
CCNC(=O)C1(C)CCN(C(=O)c2c(F)ccc(C)c2F)C1 (stereo unspecified),·,·,–,·,–[18.4 µM],·
Nc1ccc(Br)c2c1C(=O)c1ccccc1C2=O,–,28,–,–,–,–
Cc1ccc(-c2nc3cccnc3s2)cc1NC(=O)C1c2ccccc2Oc2ccccc21,–,29.9,–,–,–,–
COc1ccc2nc(NC(=O)CSc3nnnn3C)sc2c1,–,28.3,–,–,–,45.8
CCn1c(SCC(=O)Nc2ccc3c(c2)OCO3)nc2c1c(=O)n(C)c(=O)n2C,–,–,–,–,–,–
COc1ccc(-c2nc3cnc(Oc4cccc(Cl)c4)nc3n(C[C@H]3CCCO3)c2=O)cc1,–,·,·,·,·,·
COc1cccc(-c2ccc3ncnc(N4CCNCC4)c3c2)c1,–,·,·,·,·,·
Cc1ccc(C(=O)CCNc2cccc(Br)c2)o1,–,–,–,–,?,–
COc1cccc(-c2cc(C(=O)N3CCN(c4ccc(F)cc4)CC3)no2)c1,–,–,–,–,–,–
Cc1ccc(C)c2sc(NC(=O)c3ccc(N4C(=O)CCC4=O)cc3)nc12,–,–,–,–,–,–
Clc1ccc(OCCCCCN2CCCC2)c(Br)c1,–,–,–,–,–,–
COc1ccccc1/C=N/Nc1nncc2ccccc12,–,46,–,–,–,+
CC(C)(C)NC(=O)C(c1ccnc2ccccc12)n1c(=O)c(-c2ccco2)nc2ccccc21 (stereo unspecified),·,·,·,·,–,·
CN(C)C(=O)c1cc(C(=O)c2ccc(C(F)(F)F)cc2)c[nH]1,–,16,–,–,–,–
Nc1c(C=C2C=CC(=O)C=C2)c(=O)nc2snc(SCc3ccccc3)n12,–,33.1,–,–,–,46.8
COc1ccc2[nH]c3nc(SC(C)C)nnc3c2c1,–,68,–,–,–,105
Cc1nc(SCC(=O)OC(C)(C)C)c2c3c(sc2n1)CCCC3,·,·,–,·,·,·
COc1ccc(S(=O)(=O)N2CCOC2CNC(=O)C(=O)NCCN2CCOCC2)cc1C (stereo unspecified),·,–,–,–,–,–
COc1ccc(Oc2nccc(-c3ccc(F)cc3)c2C#N)cc1,–,–,–,–,–,–
O=C(CC(=O)c1ccccc1)Nc1cc(C(F)(F)F)ccc1Cl,–,16,–,–,–,–
c1ccc(-c2cnnc(N3CCOCC3)n2)cc1,–,63,–,–,–,68
Cn1nnc(NC(=S)NC(=O)c2ccco2)n1,1.3µM,–,–,–,–,–
COc1ccc(-c2noc(CCC(=O)NCCc3ccccc3)n2)cc1,–,25,–,–,–,–
SMILES,FBPA Giardia inh,CHX counter,TbPYK inhibitor,LmPK inhibitor,RE007 growth inh,Shiga toxin inh
CCc1ccc(C(O)c2ncc(-c3ccc(C)cc3)[nH]2)cc1 (stereo unspecified),·,·,–,·,?,·
CN(Cc1ccccc1C(F)(F)F)C(=O)C1CCC(=O)N(CC2CCCCC2)C1 (stereo unspecified),·,·,–,·,–,·
CSc1nc(-c2ccccc2)nn1S(=O)(=O)c1ccc(Cl)cc1,–,–,–,–,–,–
C=CCn1c(COc2cccc(C)c2)nnc1SCn1nnc2ccccc2c1=O,–,14,–,–,–,–
Cc1ccc(C2=NN(CCC(=O)NCc3ccc4c(c3)OCO4)C(=O)CC2)cc1,–,20,–,–,–,–
CO[C@@H]1COC(=O)CC=C[C@@H](C)[C@@H]2C=C[C@H](O)[C@@H](COC(=O)[C@H](C)NC(=O)CC=C[C@H]1C)O2,–[12.9 µM],·,·,·,·,·
O=C(Cn1c(=O)n(CCc2ccccc2)c(=O)c2c3c(sc21)CCCC3)Nc1ccc(F)c(F)c1,·,·,–,·,·,·
CCc1ccc(-c2cc3c(=O)n(CC(=O)NCCCN4CCN(C)CC4)ncn3n2)cc1,·,23.5,–,–,–,35.8
CC(=O)c1ccc(NC(=O)C2(c3ccccc3)CCOCC2)cc1,–,36.6,–,–,–,111.8
COCC(=O)Nc1cc(C(=O)NCC(C)C)ccc1Cl,–,–,–,–,–,–
COC(=O)c1ccc(-n2c(C)cc(-c3csc(NC(=O)c4ccc(S(=O)(=O)N(C)C)cc4)n3)c2C)cc1,–,–,–,–,–,–
COc1cc(C(=O)Nc2cc(C)ccn2)ccc1OCC(=O)N1CCOCC1,·,42,–,–,–,51
CS(=O)(=O)N1CCN(c2cnn(-c3ccccc3)c(=O)c2Cl)CC1,–,–,–,–,–,–
COC(=O)c1nnc(C(=O)N(C)Cc2ccccc2)c2[nH]c3ccccc3c12,–,·,·,·,·,·
C=CCNc1ncnc2c1cnn2-c1ccc(C)cc1C,–,24.6,–,–,–,66.8
O=C(c1ccc2c(c1)OCO2)N1CCN(c2ccccc2)CC1,–,–,–,–,–,–
CCC(C)Nc1nc(-c2c[nH]c3ccccc23)cs1 (stereo unspecified),?,31,–,–,–,–
COc1cccc(CCc2nc3ccccc3c(=O)n2N)c1,·,·,–,·,–,·
COc1cc(Cl)ccc1OCc1cc(C(=O)N2CCN(C3CCCCC3)CC2)no1,·,·,–,·,–,·
C/C(CC(=O)Nc1ccc(F)cc1F)=N\NC(=O)C(=O)N1CCCCC1,–,40,·,–,·,65
N#CC(C#N)=Cc1ccc(C=C(C#N)C#N)cc1,?,20.0,–,–,–,–
O=C(c1cnccn1)N1CCC2(CC1)CN(Cc1cc(C(F)(F)F)cc(C(F)(F)F)c1)C2,–,·,–,·,·,·
Cc1ccc(N2C(=O)c3ccccc3NC2c2ccccc2O)cc1 (stereo unspecified),–,36,–,–,·,79
CC#CCc1cc2ccccc2c(=O)o1,–,5.2,–,–,–,–
O=C(NCCCN1CCCC1=O)Nc1ccccc1Cl,·,–,–,–,–,–
SMILES,FBPA Giardia inh,CHX counter,TbPYK inhibitor,LmPK inhibitor,RE007 growth inh,Shiga toxin inh
S=C1NCN(Cc2cccnc2)CN1c1cccc2ccccc12,–,–,–,–,–,–
Cc1nnc(SCC(=O)Nc2sc3c(c2C#N)CCCCC3)n1N,–,20,–,–,–,51
CCCOc1ccc(Cc2nc(N)nc(N)n2)cc1,–,–,–,–,–,–
Nc1ccc(Nc2nc(-c3cccs3)cs2)cc1,–,–,–,–,–,–
Nc1ccc(O)c2c1C(=O)c1ccccc1C2=O,?,22,–,–,?,36
COc1ccc(/C=N/N=C/c2ccc(OC)cc2)cc1,–,24.6,–,–,–,–
CSc1ncnc2c1cnn2-c1ccc(C)cc1C,–,34.9,–,–[11.5 µM],–,139.5
O=C(NC(=S)Nc1ccc(S(=O)(=O)N2CCCCC2)cc1)c1cccs1,?,–,–,–,–,–
COc1cc(C)c(CNc2cccc(C)c2)cc1C,?,–,–,–,–,–
O=C(Nc1ccc(OCc2ccccc2)cc1)c1cccs1,–,44.0,–,–,–,·
Nc1nc(-c2ccccn2)nc(N)c1Cc1ccc(Cl)cc1Cl,–,37,–,–,?,56
O=[N+]([O-])C(=C1Nc2ccccc2N1)C(Cl)=C(Cl)Cl,?,16,–,–,–,–
